High-throughput results as filed in PubChem.
Compounds with a hit are over-represented: about 28% of the library has one in this group of screens.
CYP2C19 inhib – human CYP2C19 inhibition. P33261. CYP2C19 Supersomes, luciferin-H EGE luminescence, 30 min. inhibition, % at 5 µM. hit rate 21% among 96,000;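 active = CYP2C19 inhibition above a set limit at 5 µM in the primary screen, cut at about 50% in these data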
Target sequence (P33261 whole entry, looked up): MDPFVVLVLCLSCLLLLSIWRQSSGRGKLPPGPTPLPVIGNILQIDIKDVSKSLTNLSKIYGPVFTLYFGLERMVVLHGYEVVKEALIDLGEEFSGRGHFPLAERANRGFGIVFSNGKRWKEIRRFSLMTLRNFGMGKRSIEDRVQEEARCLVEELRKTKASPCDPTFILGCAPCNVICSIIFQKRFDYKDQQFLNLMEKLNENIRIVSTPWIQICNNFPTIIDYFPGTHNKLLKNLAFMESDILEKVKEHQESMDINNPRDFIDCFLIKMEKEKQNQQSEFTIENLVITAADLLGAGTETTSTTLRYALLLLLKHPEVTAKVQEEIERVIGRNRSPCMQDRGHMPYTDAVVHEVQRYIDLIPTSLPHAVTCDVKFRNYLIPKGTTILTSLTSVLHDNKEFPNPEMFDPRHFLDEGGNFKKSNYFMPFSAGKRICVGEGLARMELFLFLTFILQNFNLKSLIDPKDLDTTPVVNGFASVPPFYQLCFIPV
CYP2C9 activ – CYP2C9 (human) activation | activation factor at 5 µM | hit rate 1.4% among 96,000 | recombinant CYP2C9, luciferin-H conversion, luminescence; stronger effect = higher value; factor 1 = untreated enzyme, 0 = blocked | AID 1024;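 active = activation factor of 2 or more for CYP2C9 at a 5 µM dose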
CYP2C9 inh – inhibitors of human CYP2C9. P11712. CYP2C9 Supersomes, luciferin-H conversion, luminescence. inhibition, % at 5 µM. hit rate 20% among 96,000. AID 777;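 active = blocking of liver enzyme CYP2C9 beyond about 50% at 5 µM, limit read from the data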
CYP2C19 activ – increases human CYP2C19 enzyme activity; P33261; recombinant CYP2C19, luciferin-H EGE luminescence; stronger effect = higher value; 0 = fully inhibited enzyme, 1 = untreated enzyme; activation factor at 5 µM; 96,000 tested, under 10 active; AID 1025;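 active = activation factor of at least 2 at 5 µM in the primary screen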
CD11b adhes enh – increases human CD11b/CD18 adhesion to fibrinogen | P05107+P11215 | K562 CD11b/CD18 adhesion to fibrinogen, ATPlite luminescence | activation, % at 10 µM | hit rate 0.07% among 93,000 | AID 1499;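 active = 10 µM primary screen giving 50% or more activity, confirmed by 40% or more on retest at that dose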
Mac1 fbg inh – CD11b/CD18-fibrinogen binding inhibition. K562 CD11b/CD18 adhesion to fibrinogen, ATPlite luminescence; Mn2+ added to activate the integrin. inhibition, % at 10 µM. hit rate 0.54% among 93,000. AID 1497;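 active = primary inhibition of 50% or more at 10 µM, then 40% or more on retest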
Numbers stand for hits.

Screening COc1ccc(NC(=O)CN2CCN(CC(=O)Nc3cc(OC)cc(OC)c3)CC2)cc1 returned CYP2C19 inhib 55.5, CYP2C9 activ inactive, CYP2C9 inh 61.2, CYP2C19 activ inactive, CD11b adhes enh inactive and Mac1 fbg inh inactive.
`CCC(=O)Nc1cccc(-c2cn3ccsc3n2)c1` gave CYP2C19 inhib inactive, CYP2C9 activ inactive, CYP2C9 inh inactive, CYP2C19 activ inactive, CD11b adhes enh inactive and Mac1 fbg inh inactive.
For N#CCSC1=Nc2ccccc2C2=NC(CCC(=O)N3CCN(c4ccccc4)CC3)C(=O)N12 (stereo not drawn) the results were CYP2C19 inhib inactive, CYP2C9 activ inactive, CYP2C9 inh 73, CYP2C19 activ inactive, CD11b adhes enh inactive and Mac1 fbg inh inactive.
`CCc1c(C)sc(NC(=O)OC)c1C(N)=O` gave CYP2C19 inhib inactive, CYP2C9 activ inactive, CYP2C9 inh inactive, CYP2C19 activ inactive, CD11b adhes enh inactive and Mac1 fbg inh inactive.
For O=C(N1CCOCC1)C12CC3CC(C1)CC(c1ccccc1)(C3)C2 the results were CYP2C19 inhib inactive, CYP2C9 activ inactive, CYP2C9 inh inactive, CYP2C19 activ inactive, CD11b adhes enh inactive and Mac1 fbg inh inactive.
For Cn1c(NCc2c[nH]c3ccccc23)nc2ccccc21 the results were CYP2C19 inhib 69.4, CYP2C9 activ inactive, CYP2C9 inh inactive, CYP2C19 activ inactive, CD11b adhes enh inactive and Mac1 fbg inh inactive.
`CC(C)(C)n1nnnc1C(c1cccc(C#N)c1)N1CCCc2ccccc21` (stereo not drawn) gave CYP2C19 inhib 91, CYP2C9 activ inactive, CYP2C9 inh 94, CYP2C19 activ inactive, CD11b adhes enh inactive and Mac1 fbg inh inactive.
CCC12CN3CC(CC)(CN(C1)C3c1c(O)ccc3ccccc13)C2=O (stereo not drawn) was read as CYP2C19 inhib 54, CYP2C9 activ inactive, CYP2C9 inh inactive, CYP2C19 activ inactive, CD11b adhes enh inactive and Mac1 fbg inh inactive.
For CCCn1nnc(NC(=O)c2ccc(Cl)cc2Cl)n1 the results were CYP2C19 inhib 89, CYP2C9 activ inactive, CYP2C9 inh inactive, CYP2C19 activ inactive, CD11b adhes enh inactive and Mac1 fbg inh inactive.
For CCOC(=O)CC1=C(C(=O)OCC)C(c2cccs2)C(C#N)=C(N)O1 (stereo not drawn) the results were CYP2C19 inhib 78, CYP2C9 activ inactive, CYP2C9 inh inactive, CYP2C19 activ inactive, CD11b adhes enh inactive and Mac1 fbg inh inactive.
`Cc1ccc(C(=O)Nc2ccc3c(c2)nc2n3CCSC2)cc1` gave CYP2C19 inhib inactive, CYP2C9 activ inactive, CYP2C9 inh inactive, CYP2C19 activ inactive, CD11b adhes enh inactive and Mac1 fbg inh inactive.
`Cc1cc(OCc2nc(-c3cccs3)no2)cc(C)c1Cl` gave CYP2C19 inhib 50, CYP2C9 activ inactive, CYP2C9 inh inactive, CYP2C19 activ inactive, CD11b adhes enh inactive and Mac1 fbg inh inactive.
Screening CCCCCOC(=O)c1ccccc1C(=O)O returned CYP2C19 inhib inactive, CYP2C9 activ inactive, CYP2C9 inh inactive, CYP2C19 activ inactive, CD11b adhes enh inactive and Mac1 fbg inh inactive.
Cc1cccc(NC(=O)C2CC(=O)OC23CCCCC3)c1 (stereo not drawn) was read as CYP2C19 inhib 76, CYP2C9 activ inactive, CYP2C9 inh inactive, CYP2C19 activ inactive, CD11b adhes enh inactive and Mac1 fbg inh inactive.
`CC(NC(=O)CN1CCN(c2ncccn2)CC1)c1ccc(F)cc1` (stereo not drawn) gave CYP2C19 inhib inactive, CYP2C9 activ inactive, CYP2C9 inh 92, CYP2C19 activ inactive, CD11b adhes enh inactive and Mac1 fbg inh inactive.
CC(=O)NCCSC(=O)c1ccc(F)cc1 was read as CYP2C19 inhib inactive, CYP2C9 activ inactive, CYP2C9 inh inactive, CYP2C19 activ inactive, CD11b adhes enh inactive and Mac1 fbg inh inactive.
For COc1ccc(C(=O)NCC(=O)OCc2cccc(Br)c2)cc1 the results were CYP2C19 inhib 54.7, CYP2C9 activ inactive, CYP2C9 inh inactive and CYP2C19 activ inactive.
For COC(=O)c1c[nH]n2c(=O)cc(C)nc12 the results were CYP2C19 inhib inactive, CYP2C9 activ inactive, CYP2C9 inh inactive, CYP2C19 activ inactive, CD11b adhes enh inactive and Mac1 fbg inh inactive.
CCOc1ccc(CC(=O)NCc2cn3c(C)csc3n2)cc1 was read as CYP2C19 inhib inactive, CYP2C9 activ inactive, CYP2C9 inh inactive, CYP2C19 activ inactive, CD11b adhes enh inactive and Mac1 fbg inh inactive.
